± gives the standard deviation of the averaged measurements.
Each binder was assayed against ScBbc1 (assay: SPOT peptide array binding signal intensity (averaged, normalized) (arbitrary units (background-subtracted, floor 0; scale differs between SH3 domains)); higher = stronger binding of the SH3 domain to the peptide).
Summary of the method: (§1)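 Binding signal refers to normalized, background-subtracted spot intensity averaged over replicates, expressed in arbitrary units that differ between domains. GST-fused SH3 domains from four yeast species were incubated at 10 μg/ml overnight at 4°C on cellulose membranes of synthetic 15-mer peptides with cysteines replaced by serines. Bound protein was detected with anti-GST antibody, an HRP anti-mouse secondary and luminol, and quantified with Genespotter.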
In the case of VSKLRSPNTPRRLRK, the “SPOT peptide array binding signal intensity” value is reported as 266 ± 81.

What follows are binders tested against ScBem1-D1 in the same assay as above.
Summary of the method: as §1
In the case of VSKLRSPNTPRRLRK, the “SPOT peptide array binding signal intensity” value is reported as 25.2 ± 17.

What follows are binders tested against ScBzz1-D1 in the same assay as above.
Summary of the method: as §1
In the case of VSKLRSPNTPRRLRK, the “SPOT peptide array binding signal intensity” value is reported as 23 ± 9.9.

What follows are binders tested against ScBzz1-D2 in the same assay as above.
Summary of the method: as §1
In the case of VSKLRSPNTPRRLRK, the “SPOT peptide array binding signal intensity” value is reported as 9.25 ± 3.9.

The binders below were run against ScCyk3 in the same assay as above.
Summary of the method: as §1
With VSKLRSPNTPRRLRK the “SPOT peptide array binding signal intensity” value was 110 ± 25.

The binders below were run against ScFus1 in the same assay as above.
Summary of the method: as §1
With VSKLRSPNTPRRLRK the “SPOT peptide array binding signal intensity” value was 143 ± 42.

What follows are binders tested against ScHof1 in the same assay as above.
Summary of the method: as §1
VSKLRSPNTPRRLRK was tested, and the “SPOT peptide array binding signal intensity” value was ≤ 0.

The binders below were run against ScHse1 in the same assay as above.
Summary of the method: as §1
For VSKLRSPNTPRRLRK, the “SPOT peptide array binding signal intensity” value was 701 ± 130.

Each binder was assayed against ScLsb1 in the same assay as above.
Summary of the method: as §1
In the case of VSKLRSPNTPRRLRK, the “SPOT peptide array binding signal intensity” value is reported as 33.2 ± 7.8.

The binders below were run against ScLsb2 in the same assay as above.
Summary of the method: as §1
With VSKLRSPNTPRRLRK the “SPOT peptide array binding signal intensity” value was 11.8 ± 1.1.

These binders were tested against ScLsb3 in the same assay as above.
Summary of the method: as §1
For VSKLRSPNTPRRLRK, the “SPOT peptide array binding signal intensity” value was 2420 ± 260.

These binders were tested against ScLsb4 in the same assay as above.
Summary of the method: as §1
With VSKLRSPNTPRRLRK the “SPOT peptide array binding signal intensity” value was 70.5 ± 9.2.

These binders were tested against ScMyo3 in the same assay as above.
Summary of the method: as §1
For VSKLRSPNTPRRLRK, the “SPOT peptide array binding signal intensity” value was 2.62 ± 2.3.

Each binder was assayed against ScMyo5 in the same assay as above.
Summary of the method: as §1
With VSKLRSPNTPRRLRK the “SPOT peptide array binding signal intensity” value was 2.88 ± 1.9.

These binders were tested against ScNbp2 in the same assay as above.
Summary of the method: as §1
For VSKLRSPNTPRRLRK, the “SPOT peptide array binding signal intensity” value was 275 ± 49.

What follows are binders tested against ScPex13 in the same assay as above.
Summary of the method: as §1
In the case of VSKLRSPNTPRRLRK, the “SPOT peptide array binding signal intensity” value is reported as 8.5 ± 12.

These binders were tested against ScRvs167 in the same assay as above.
Summary of the method: as §1
For VSKLRSPNTPRRLRK, the “SPOT peptide array binding signal intensity” value was 230.2 ± 2.2.

Each binder was assayed against ScSho1 in the same assay as above.
Summary of the method: as §1
VSKLRSPNTPRRLRK was tested, and the “SPOT peptide array binding signal intensity” value was 258 ± 32.

The binders below were run against ScSla1-D1-D2 in the same assay as above.
Summary of the method: as §1
For VSKLRSPNTPRRLRK, the “SPOT peptide array binding signal intensity” value was 953 ± 160.

These binders were tested against ScSla1-D3 in the same assay as above.
Summary of the method: as §1
In the case of VSKLRSPNTPRRLRK, the “SPOT peptide array binding signal intensity” value is reported as 36.2 ± 41.

What follows are binders tested against SpAbp1-D1 in the same assay as above.
Summary of the method: as §1
For VSKLRSPNTPRRLRK, the “SPOT peptide array binding signal intensity” value was 384 ± 320.

What follows are binders tested against SpBbc1 in the same assay as above.
Summary of the method: as §1
In the case of VSKLRSPNTPRRLRK, the “SPOT peptide array binding signal intensity” value is reported as 5.75 ± 1.1.

The binders below were run against SpBzz1-D1 in the same assay as above.
Summary of the method: as §1
In the case of VSKLRSPNTPRRLRK, the “SPOT peptide array binding signal intensity” value is reported as 236 ± 150.

These binders were tested against SpBzz1-D2 in the same assay as above.
Summary of the method: as §1
With VSKLRSPNTPRRLRK the “SPOT peptide array binding signal intensity” value was ≤ 0.

These binders were tested against SpCyk3 in the same assay as above.
Summary of the method: as §1
In the case of VSKLRSPNTPRRLRK, the “SPOT peptide array binding signal intensity” value is reported as 5.75 ± 4.6.

Each binder was assayed against SpHof1 in the same assay as above.
Summary of the method: as §1
VSKLRSPNTPRRLRK was tested, and the “SPOT peptide array binding signal intensity” value was 183 ± 6.

Each binder was assayed against SpHof1-2 in the same assay as above.
Summary of the method: as §1
VSKLRSPNTPRRLRK was tested, and the “SPOT peptide array binding signal intensity” value was 17 ± 8.5.

These binders were tested against SpHof1-3 in the same assay as above.
Summary of the method: as §1
For VSKLRSPNTPRRLRK, the “SPOT peptide array binding signal intensity” value was 319 ± 74.

What follows are binders tested against SpHse1 in the same assay as above.
Summary of the method: as §1
For VSKLRSPNTPRRLRK, the “SPOT peptide array binding signal intensity” value was 172 ± 74.

Each binder was assayed against SpLsb1 in the same assay as above.
Summary of the method: as §1
With VSKLRSPNTPRRLRK the “SPOT peptide array binding signal intensity” value was 33.8 ± 4.6.

What follows are binders tested against SpLsb4 in the same assay as above.
Summary of the method: as §1
For VSKLRSPNTPRRLRK, the “SPOT peptide array binding signal intensity” value was 2990 ± 950.

What follows are binders tested against SpMyo1 in the same assay as above.
Summary of the method: as §1
With VSKLRSPNTPRRLRK the “SPOT peptide array binding signal intensity” value was 3.25 ± 2.5.

What follows are binders tested against SpNbp2 in the same assay as above.
Summary of the method: as §1
In the case of VSKLRSPNTPRRLRK, the “SPOT peptide array binding signal intensity” value is reported as 109 ± 68.

Each binder was assayed against SpPex13 in the same assay as above.
Summary of the method: as §1
In the case of VSKLRSPNTPRRLRK, the “SPOT peptide array binding signal intensity” value is reported as 5.5 ± 2.1.

Each binder was assayed against SpRvs167 in the same assay as above.
Summary of the method: as §1
For VSKLRSPNTPRRLRK, the “SPOT peptide array binding signal intensity” value was 195 ± 91.

The binders below were run against SpSla1-D1-D2 in the same assay as above.
Summary of the method: as §1
For VSKLRSPNTPRRLRK, the “SPOT peptide array binding signal intensity” value was 10.2 ± 3.9.

These binders were tested against SpSla1-D3 in the same assay as above.
Summary of the method: as §1
In the case of VSKLRSPNTPRRLRK, the “SPOT peptide array binding signal intensity” value is reported as 2.5 ± 0.71.
